# Records with an inconclusive call do not appear. A call without a number means that no potency is given here. Activity calls are given as the source filed them. The call rests on the fitted dose curve; in most records, active means well fitted curve in the direction sought with a large enough effect; inconclusive means small, poorly fitted or top-dose-only effect, or another doubt; inactive means no such curve, though single readings can be large; an effect the other way counts as inactive or inconclusive.
# Tested on: not listed separately
# Assay: qHTS to identify inhibitors of the type 1 interferon - major histocompatibility complex class I in skeletal muscle: primary screen against the NCATS Pharmaceutical Collection (AID 1347407);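 further: luminescence of HiBiT knocked into endogenous HLA-B as interferon-induced MHC class I level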
# Settings: human skeletal muscle cells, IFN-b-induced MHC-I HiBiT luminescence, 24 h; series mostly up to 45.9 µM
# How it was run: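 A qHTS format is used: 8-point, 1:5 compound series with 46 uM top final concentration, applied alongside 4 ng/ml IFN-beta to HLA-B*08:01-HiBiT knock-in myoblasts. Luminescence is measured after 24 h treatment.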
row,Compound,Potency
1,Nc1nc(N)nc(NC2CC2)n1,inactive
2,CN1CC[C@]23c4c5ccc(O)c4O[C@H]2[C@@H](O)CC[C@H]3[C@H]1C5,inactive
3,COc1cc(CC(C)N)cc(OC)c1OC (stereo not drawn),inactive
4,C[C@H]1[C@@H]2Cc3ccc(O)cc3[C@@]1(C)CCN2C,inactive
5,COC(=O)C(Cl)C(=O)OC,inactive
6,CCCOC(=O)c1cncn1C(C)c1ccccc1 (stereo not drawn),inactive
7,CC(Cc1ccccc1)NCCn1cnc2c1c(=O)n(C)c(=O)n2C (stereo not drawn),inactive
8,COP(=S)(OC)SCN1C(=O)c2ccccc2C1=O,inactive
9,C[C@H](N)C(=O)c1ccccc1,inactive
10,Clc1cccc(SC2CCNCC2)n1,inactive
11,CCCCCCCCCC(=O)O[C@H]1CC[C@H]2[C@@H]3CCC4=CC(=O)CC[C@@H]4[C@H]3CC[C@]12C,inactive
12,COc1cccc([C@@]2(O)CCCC[C@@H]2CN(C)C)c1,inactive
13,CCN(CC)C(=O)[C@@H]1C=C2c3cccc4[nH]cc(c34)C[C@H]2N(C)C1,inactive
14,CCOC(=O)CC(SP(=S)(OC)OC)C(=O)OCC (stereo not drawn),inactive
15,CCC1(CC)C(=O)C=CNC1=O,inactive
16,c1ccc(N2CCNCC2)cc1,inactive
17,[N-]=[N+]=CC(=O)OC[C@H](N)C(=O)O,inactive
18,CCC1(c2ccccc2)C(=O)N(COC)C(=O)N(COC)C1=O,inactive

row,Compound,Potency
1,NC(=O)CS(=O)C(c1ccccc1)c1ccccc1 (stereo not drawn),inactive
2,CN1CCC(O)(c2ccc(F)cc2)C(C(=O)c2ccc(F)cc2)C1 (stereo not drawn),inactive
3,O=C1CN=C(c2ccccc2)c2cc([N+](=O)[O-])ccc2N1,inactive
4,O=C1OC(c2ccc(O)c(S(=O)(=O)O)c2)(c2ccc(O)c(S(=O)(=O)O)c2)c2c(Br)c(Br)c(Br)c(Br)c21,inactive
5,O=C1c2ccccc2C(=O)C1C(=O)C(c1ccccc1)c1ccccc1,inactive
6,Nc1ccccc1C(=O)O,inactive
7,CNCC(=O)c1ccc(O)c(O)c1,inactive
8,CN(C)CCc1c[nH]c2cccc(OP(=O)(O)O)c12,inactive
9,COC(=O)[C@@H](N)CCCN/C(N)=N/[N+](=O)[O-],inactive
10,O=C(O)c1ccc(=O)[nH]c1,inactive
11,CCN[C@H](C)Cc1cccc(C(F)(F)F)c1,inactive
12,CC(C)=CC1C(C(=O)OCN2C(=O)C3=C(CCCC3)C2=O)C1(C)C (stereo not drawn),inactive
13,CCN(CC)CCc1c[nH]c2ccccc12,inactive
14,CC(C)(N)Cc1ccccc1Cl,inactive
15,NNc1ccccc1,inactive
16,COc1cc(CCN)cc(OC)c1OC,inactive
17,O=C(N/N=C/c1ccc([N+](=O)[O-])o1)c1cc([N+](=O)[O-])cc([N+](=O)[O-])c1O,inactive

# Target: Protein phosphatase 1D (Homo sapiens) (UniProt O15297)
# Sequence (O15297 whole entry, looked up): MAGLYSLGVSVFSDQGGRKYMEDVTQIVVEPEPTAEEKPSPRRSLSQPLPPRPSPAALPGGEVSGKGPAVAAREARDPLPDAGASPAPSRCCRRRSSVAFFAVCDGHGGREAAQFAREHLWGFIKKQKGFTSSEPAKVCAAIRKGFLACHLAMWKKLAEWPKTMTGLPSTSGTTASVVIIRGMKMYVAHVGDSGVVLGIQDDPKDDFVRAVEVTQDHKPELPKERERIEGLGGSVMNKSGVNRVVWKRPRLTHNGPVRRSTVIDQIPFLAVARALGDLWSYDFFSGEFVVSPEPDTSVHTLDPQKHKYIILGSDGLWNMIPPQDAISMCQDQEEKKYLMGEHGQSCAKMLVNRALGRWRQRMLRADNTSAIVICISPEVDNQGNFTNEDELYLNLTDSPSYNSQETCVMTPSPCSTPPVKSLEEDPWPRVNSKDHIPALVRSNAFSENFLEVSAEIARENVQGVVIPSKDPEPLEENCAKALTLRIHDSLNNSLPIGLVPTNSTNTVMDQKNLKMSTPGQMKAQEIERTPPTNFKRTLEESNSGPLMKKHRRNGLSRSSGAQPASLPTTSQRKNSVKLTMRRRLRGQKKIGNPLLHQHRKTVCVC
# Assay: RapidFire Mass Spectrometry qHTS Assay for Modulators of WT P53-Induced Phosphatase 1 (WIP1) (AID 1347424);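 further: amount of dephosphorylated VEPPL-S-QETFS peptide product formed by WIP1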; further: potency means the concentration at half of the fitted maximal effect
# Settings: WIP1 dephosphorylation of phosphopeptide, RapidFire MS; series mostly up to 63 µM
# How it was run: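 10 nM WIP1 preincubated with compounds 1 hr at room temperature in pH 7.5 Tris buffer with 30 mM MgCl2, 1 mM TCEP; 2 uM VEPPL-pS-QETFS phosphopeptide for 5 min, formic acid quench; dephosphorylated product quantified by RapidFire MS against labelled standard.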
row,Compound,Potency
1,Nc1nc(N)nc(NC2CC2)n1,inactive
2,CN1CC[C@]23c4c5ccc(O)c4O[C@H]2[C@@H](O)CC[C@H]3[C@H]1C5,inactive
3,COP(=S)(OC)Oc1cc(Cl)c(Cl)cc1Cl,inactive
4,COc1cc(CC(C)N)cc(OC)c1OC (stereo not drawn),inactive
5,C[C@H]1[C@@H]2Cc3ccc(O)cc3[C@@]1(C)CCN2C,inactive
6,COC(=O)C(Cl)C(=O)OC,inactive
7,CCCOC(=O)c1cncn1C(C)c1ccccc1 (stereo not drawn),inactive
8,CC(Cc1ccccc1)NCCn1cnc2c1c(=O)n(C)c(=O)n2C (stereo not drawn),inactive
9,COP(=S)(OC)SCN1C(=O)c2ccccc2C1=O,inactive
10,C[C@H](N)C(=O)c1ccccc1,inactive
11,Clc1cccc(SC2CCNCC2)n1,inactive
12,CCCCCCCCCC(=O)O[C@H]1CC[C@H]2[C@@H]3CCC4=CC(=O)CC[C@@H]4[C@H]3CC[C@]12C,inactive
13,COc1cccc([C@@]2(O)CCCC[C@@H]2CN(C)C)c1,inactive
14,CCN(CC)C(=O)[C@@H]1C=C2c3cccc4[nH]cc(c34)C[C@H]2N(C)C1,inactive
15,CCOC(=O)CC(SP(=S)(OC)OC)C(=O)OCC (stereo not drawn),inactive
16,CCC1(CC)C(=O)C=CNC1=O,inactive
17,c1ccc(N2CCNCC2)cc1,inactive

row,Compound,Potency
1,[N-]=[N+]=CC(=O)OC[C@H](N)C(=O)O,inactive
2,CCC1(c2ccccc2)C(=O)N(COC)C(=O)N(COC)C1=O,inactive
3,NC(=O)CS(=O)C(c1ccccc1)c1ccccc1 (stereo not drawn),inactive
4,CN1CCC(O)(c2ccc(F)cc2)C(C(=O)c2ccc(F)cc2)C1 (stereo not drawn),inactive
5,O=C1CN=C(c2ccccc2)c2cc([N+](=O)[O-])ccc2N1,inactive
6,O=C1OC(c2ccc(O)c(S(=O)(=O)O)c2)(c2ccc(O)c(S(=O)(=O)O)c2)c2c(Br)c(Br)c(Br)c(Br)c21,10 µM (active)
7,Nc1ccccc1C(=O)O,inactive
8,CNCC(=O)c1ccc(O)c(O)c1,inactive
9,COC(=O)[C@@H](N)CCCN/C(N)=N/[N+](=O)[O-],inactive
10,O=C(O)c1ccc(=O)[nH]c1,inactive
11,CCN[C@H](C)Cc1cccc(C(F)(F)F)c1,inactive
12,CC(C)=CC1C(C(=O)OCN2C(=O)C3=C(CCCC3)C2=O)C1(C)C (stereo not drawn),inactive
13,CCN(CC)CCc1c[nH]c2ccccc12,inactive
14,CC(C)(N)Cc1ccccc1Cl,inactive
15,NNc1ccccc1,inactive
16,COc1cc(CCN)cc(OC)c1OC,inactive

# Reference: PubChem BioAssay (NCATS)
